High-throughput results as filed in PubChem BioAssay.
Only some compounds are listed: those with a hit (about 4.6% of all), similar ones and a draw of the others.
TRHR PAM – allosteric enhancers of human TRH receptor | enhancement, % at 2 µM | TRHR cells, fluo-8 calcium fluorescence, EC20 TRH enhancement | 360,000 tested, 0.66% active | AID 493056; in the data active = enhancement above about 30%
Target sequence (P34981 whole entry, looked up): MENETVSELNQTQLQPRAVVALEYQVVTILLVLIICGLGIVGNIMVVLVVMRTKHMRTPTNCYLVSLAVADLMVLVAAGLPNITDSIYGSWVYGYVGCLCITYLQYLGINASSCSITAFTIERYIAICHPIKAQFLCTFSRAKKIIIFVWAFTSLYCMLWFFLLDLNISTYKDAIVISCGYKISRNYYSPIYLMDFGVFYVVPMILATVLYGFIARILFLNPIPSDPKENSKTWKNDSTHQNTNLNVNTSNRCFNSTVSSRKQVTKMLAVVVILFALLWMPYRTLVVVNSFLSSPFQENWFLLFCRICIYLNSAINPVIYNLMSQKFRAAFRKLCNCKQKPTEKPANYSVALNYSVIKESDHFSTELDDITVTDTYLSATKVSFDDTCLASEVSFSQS
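TRHR-expressing cells loaded with fluo-8 calcium dye were read kinetically (ex 480/em 530) during compound addition, then stimulated with an EC20 of TRH (10 nM final). Enhancement of the Gq-mediated intracellular calcium response was scored.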
TRHR ag – TRH receptor (human) agonism; P34981; TRHR cells, calcium flux fluo-8, FDSS agonist mode; activation, % at 2 µM; 360,000 tested, 0.18% active; AID 493084
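Fluo-8-loaded TRHR cells; 10 s baseline, compound added, kinetic Ca2+ fluorescence read 1/s, agonist mode.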
D1 PAM – human D1 dopamine receptor positive modulation; HEK293 TREx D1 cells, calcium flux, dopamine EC20 potentiation; potentiation, % at 10 µM; 360,000 tested, 0.036% active; AID 504651; in the data active = potentiation above about 30%
D1 agonist – human D1 receptor agonism. P21728. HEK293 T-REx D1 cells, calcium flux, agonist mode. activation, % at 2 µM. 360,000 tested, 1% active
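Inducible HEK293 T-REx D1 cells, force-coupled to calcium signalling, were plated at 4000 cells/well with tetracycline and held overnight at 30 C. After no-wash calcium dye loading, compound-evoked calcium rise over 180 s flagged agonists.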
D1 antagonist – human D1 dopamine receptor antagonism; 360,000 tested, 3.2% active; activity change, negative = inhibition, % at 10 µM; AID 504652; HEK293 TREx D1 cells, calcium flux, dopamine EC80; active compounds read low; P21728; in the data active = activity change below about -30%
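HEK293 T-REx cells expressing inducible, force-coupled D1 receptor; no-wash Ca dye, 30–90 min RT. Cmpd → 180 s read at 1 Hz → EC80 DA → 180 s read.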
Each line names hits and unclear results; the compound was inactive in the other large screens; ! = not active in a repeat. Cut-off read from the data, not from the text of the source, unless noted: active = activation above about 30%; inactive = the rest.

Nc1c(C(O)(C(F)(F)F)C(F)(F)F)cc(C(O)(C(F)(F)F)C(F)(F)F)c2ccccc12	D1 agonist 40
Cc1c(-c2n[nH]c(=S)n2-c2ccc(Br)cc2)nnn1-c1ccc(Cl)cc1	none
Cc1cc(C)c(NC(=O)CN(C)C(C)C(=O)N2CCc3ccccc32)c(C)c1 (stereo not given)	TRHR PAM 32
O=C(COC(=O)c1ccc(C(F)(F)F)cc1)Nc1cccc(S(=O)(=O)N2CCCCC2)c1	none
Cc1c(NC(=S)N/N=C/c2ccc(N(C)C)cc2)c(=O)n(-c2ccccc2)n1C	none
COc1ccc(NS(=O)(=O)c2c(C)[nH]c(C)c2C(=O)N2CCCCC2)cc1Cl	none
O=C(CSc1nnc(-c2cccnc2)n1-c1ccccc1)Nc1ccc2c(c1)OCO2	D1 antagonist -60.6
CC(=O)N1CCC(=NNS(=O)(=O)c2ccc(C)c([N+](=O)[O-])c2)CC1	none
CN1CCc2c(sc(NC(=O)c3cc(Cl)sc3Cl)c2C(N)=O)C1	D1 antagonist -32
N#Cc1nc(Nc2cc(F)cc(F)c2)c2ncn(CC(F)F)c2n1	none
COc1ccc(OC)c(Nc2ncnc3c2cnn3-c2cccc(C)c2)c1	D1 antagonist -40
CCCCCCn1c(=O)[nH]c2nc3cc(N)c(C)cc3nc2c1=O	D1 agonist 295
COc1ccccc1C1C(C(N)=O)=C(C)Nc2ncnn21 (stereo not given)	none
COc1c(Cl)cc(Cl)cc1C(=O)Nc1ccc(CN2CCCCC2)cc1	D1 agonist 31
Cn1c(SCc2c(F)cccc2Cl)nc2c(c1=O)SCC2	D1 antagonist -31
COc1ccc(C(=O)C(C)OC(=O)CCN2C(=O)C3CC=CCC3C2=O)cc1 (stereo not given)	D1 antagonist -35
O=C(O)c1nn(-c2cccc(Cl)c2)c(=O)cc1O	D1 antagonist -44.5
COc1ccc2oc3cc(C)[n+]([O-])c(-c4ccc(C)cc4)c3c2c1	none
O=C(NCCCN1CCCC1=O)c1cc(S(=O)(=O)N2CCOCC2)c(Cl)cc1Cl	none
CN(C)c1ccc(/C=C/c2ccc3c4ccccc4ccc3[n+]2-c2ccccc2)cc1	D1 antagonist -33
O=C(NC1CCCCC1)c1sc(=S)n2c1[nH]c(=O)c1ccccc12	none
COc1cccc(NC(=O)c2oc3ccccc3c2NC(=O)c2ccc3c(c2)OCO3)c1	none
COCCn1nc2cc(C(=O)NCC34CC5CC(CC(C5)C3)C4)ccc2c1OC	D1 antagonist -32
COc1ccc2[nH]c3nc(SCC(=O)Nc4cccc(NC(C)=O)c4)nnc3c2c1	none
COc1ccc(C2NC(C(=O)O)Cc3c2[nH]c2ccccc32)cc1CN1CCN(c2ccc(F)cc2)CC1 (stereo not given)	D1 antagonist -48
c1ccc(-n2ncc3c(N4CCN(c5ccccn5)CC4)nc(N4CCOCC4)nc32)cc1	none
COc1ccc(C(=O)/C=C/c2ccc(N(C)C)cc2)c(OC)c1	TRHR ag 127.0, D1 agonist 295.2
Cc1cc(C)cc(N(C(=O)c2ccccn2)C(C(=O)NC2CCCCC2)c2cccs2)c1 (stereo not given)	none
CCC(=O)c1ccc(OC(=O)Cc2ccc(OC)cc2)cc1	TRHR PAM 38, D1 antagonist -33
CCCCCOc1ccc(C(=O)OCC(=O)Nc2cc(C)on2)cc1	TRHR PAM 31
CCOc1ccccc1N(CC(=O)N1CCC(C(N)=O)CC1)S(=O)(=O)c1ccc(SC)cc1	none
O=C1CSC(=Nc2cccc(Cl)c2Cl)N1Cc1cccnc1	D1 antagonist -35
CCCNC(=O)c1ccc2c(=O)c(O)c(-c3ccsc3)[nH]c2c1	none
COc1ccc(-c2c3c(cc(C)[n+]2[O-])oc2ccc(OC)cc23)cc1	D1 antagonist -30.4
C/C(CC(=O)Nc1ccccn1)=N\NC(=O)c1ccc2ccccc2c1	none
Cc1noc(/C=C/c2cccnc2)c1[N+](=O)[O-]	none
O=C(NC1CC1)C1CCCN1C(=O)NC1CCCCC1 (stereo not given)	none
Cc1ccccc1-c1nc(CS(=O)CC(=O)NCCc2ccc(Cl)cc2)c(C)o1 (stereo not given)	D1 agonist 33.6!, D1 antagonist -65.3!
Cc1cc(C(=O)NCc2cc(C)n(C)n2)sc1-c1ccccc1	D1 antagonist -34
Cc1ccc2ncc(C(=O)NC(C)c3ccccc3)c(=O)n2c1 (stereo not given)	D1 antagonist -34
Oc1ccccc1Nc1nc2ccccc2n2nnnc12	D1 agonist 41.6
CCOC(=O)c1c(C)oc2ncnc(NCCc3ccccc3)c12	none
CCn1cc(/C=C(\NC(=O)c2ccccc2F)C(=O)NCCCN2CCOCC2)c2ccccc21	none
C/C(=N\NC(=O)c1nnn(-c2nonc2N)c1-c1ccccc1)c1ccco1	D1 agonist 66
COc1cc(/C=C2\SC(=S)N(NC(=O)c3ccncc3)C2=O)ccc1O	none
CC(C)C(NC(=O)c1ccccc1Br)c1ccccc1 (stereo not given)	none
O=C(CCn1nc(-c2ccc(F)cc2)ccc1=O)NCc1ccccc1	none
c1ccc(-c2nc(N3CCCCC3)nc3ccccc23)cc1	none
COc1ccc(NC(=O)CSc2ncnc3c2nnn3-c2ccc(F)cc2)c(OC)c1	D1 antagonist -34.2
O=C(Nc1ccc(CN2CCCCC2)cc1)c1cccc(F)c1	none
COc1cc(C(=O)Nc2cc(C)nn2-c2ccccc2)cc(OC)c1OC	none (no result: D1 PAM)
COc1ccc(Cl)cc1NC(=O)CN(C)C(=O)c1cn2ccccc2n1	none
Cc1ccc(SCc2c(C(=O)N/N=C/c3ccncc3)nnn2-c2nonc2N)cc1	D1 antagonist -42
C[C@@H](C(=O)Nc1ccc2ccccc2c1)[C@@H]1C[C@@]1(C)[C@@H](NC(=O)c1cnccn1)c1ccccc1	D1 antagonist -30.1
Cc1ccc(N/C(N)=N/c2nc(C)cc(C)n2)cc1	D1 antagonist -74
O=C(NCc1ccc(F)cc1)c1cnc2n(c1=O)CCS2	D1 antagonist -36.7
O=c1[nH]c(/C=C/c2ccc(Br)cc2)nc2ccccc12	none
COc1cc(C2C(C(=O)C(C)(C)C)=C(O)C(=O)N2Cc2ccccc2)ccc1O (stereo not given)	none
Cc1ccc(S(=O)(=O)N2CCOCC2)cc1NC(=O)COC(=O)Cn1c(C)csc1=O	D1 antagonist -31
COc1ccc(OC)c(C2CC(=O)N(c3cccc(C)c3)C3=C2C(=O)OC3)c1 (stereo not given)	TRHR PAM 36
CCN(CCO)Cc1csc2ccc(C(C)(C)C)cc12	D1 antagonist -82
COc1ccc(CNC(=O)c2cnc(N(C)C)nc2)cc1	none
CCC(C)NC(=O)CSc1nc2cc(S(=O)(=O)N3CCOCC3)ccc2n1CC (stereo not given)	D1 antagonist -32
O=C(Nc1ccc(SC(F)F)cc1)c1cccc2nc3ccccc3nc12	none
COc1ccc(NCC(=O)N2CCCC2)cc1Cl	D1 antagonist -30.1
COc1ccc(CCC(=O)OC(C)C(=O)c2ccc(C)cc2)cc1 (stereo not given)	D1 antagonist -36
CCCCN1C(Nc2ccccc2)=NC[C@@H]1CC(C)C	none
Nc1nonc1-n1nnc(C(=O)N/N=C/c2ccncc2)c1CSc1ccc(Cl)cc1	none
CCCNC(=O)c1ccc2c(=O)c(O)c(-c3ccc(C)cc3)[nH]c2c1	D1 antagonist -93
O=C(COc1cccc(C(F)(F)F)c1)N1CCN(c2ccc(O)cc2)CC1	none
CCOC(=O)c1ccc(S(=O)(=O)NCCN(CC)CC)cc1	none
CC(C)(C)c1ccccc1OCCCCCNCCO	D1 agonist 33
O=C1C2C(c3ccccc3)C=CC(c3ccccc3)C2C(=O)N1c1ccccn1 (stereo not given)	none
Cc1ccc(S(=O)(=O)N2CCOCC2)cc1NC(=O)COC(=O)CCC(=O)c1ccc(F)cc1	D1 antagonist -31
